This is a sample that favours compounds with a hit; in the whole collection about 0.65% have one here.
C1s block: human complement C1s inhibition. P09871. purified C1s, fluorogenic AMC substrate, pooled mixtures. mean inhibition % of two 10-compound mixtures (stronger effect = higher value), % at 5 µM (by protocol). 62,000 tested, 0.16% active. AID 538;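 active = inhibition above 20% in each of the two 10-compound mixture wells holding the compound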;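 also: 0% = enzyme wells lacking compound mixture and 100% = no-enzyme blank wells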
FXIa inh mix: blocks human factor XIa in pooled compound mixtures; P03951; purified FXIa, fluorogenic substrate; inhibition, % at 5 µM; 62,000 tested, 0.19% active; AID 680;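 also: each value is inhibition by a whole ten-compound pool holding the compound; 0% = enzyme with no mixture and 100% = wells lacking enzyme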
Cathepsin G inh: blocks human cathepsin G enzyme activity | P08311 | purified enzyme, AMC-tetrapeptide fluorescence, pooled mixtures | inhibition, % at 5 µM (by protocol) | 62,000 tested, 0.2% active;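 active = inhibition above 20% in each of the two mixture wells holding the compound; inactive = inhibition of 20% or less in either well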;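 also: 0% = enzyme control without mixture and 100% = blank lacking enzyme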
Target sequence (P08311 21-244 limits assumed): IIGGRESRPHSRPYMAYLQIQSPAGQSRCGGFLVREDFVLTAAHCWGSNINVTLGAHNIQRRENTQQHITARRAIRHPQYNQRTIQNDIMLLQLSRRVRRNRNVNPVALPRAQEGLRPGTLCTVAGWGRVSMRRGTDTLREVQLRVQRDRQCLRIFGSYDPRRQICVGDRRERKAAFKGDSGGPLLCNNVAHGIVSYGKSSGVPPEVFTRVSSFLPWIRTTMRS
FXIIa mix inh: inhibitors of human coagulation factor XIIa, pooled mixtures. P00748. purified FXIIa, fluorogenic substrate. inhibition, % at 5 µM. 62,000 tested, 0.2% active;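 also: 0% = enzyme without compound and 100% = no enzyme blank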
E coli RNAP: inhibitors of Escherichia coli RNA polymerase | 62,000 tested, 0.2% active | E. coli RNA polymerase, fluorescence transcription assay | P0A8V2 | inhibition, %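 (tested at 10 µM)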; in the data active = inhibition above about 20%;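 also: 0% = enzyme without compound and 100% = no enzyme blank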
* marks the source's active call; other numbers are inactive results; · = no result given. Rule as the data show it, unless noted: active = inhibition above about 20% (passing the limit was not always enough); inactive = the rest.

SMILES | C1s block | FXIa inh mix | Cathepsin G inh | FXIIa mix inh | E coli RNAP
CC(C)N(CCC(C(N)=O)(c1ccccc1)c1ccccn1)C(C)C (configuration not stated) | -4.0 | -1.2 | -0.4 | 9.3 | 6.1
CCOC(C(=O)OCC(O)CN(CC)CC)(c1ccccc1)c1ccccc1 (configuration not stated) | -21.9 | 15.5 | 13.3 | 5.1 | 22.4*
O=P(O)(O)C#Cc1ccccc1 | -6.2 | 5.5 | -13.5 | 7.8 | ·
CC12CCCCC1N(O)CN2O (configuration not stated) | -1.0 | 1.5 | 10.3 | 3.4 | 9.1
O=c1c2ccccc2[se]n1-c1ccccc1 | 5.0 | 7.2 | -23.1 | -15.7 | 36.7*
CC1(C)C(c2ccccc2)=NC(c2cccnc2)N1O (configuration not stated) | 62.0* | 8.6 | 7.5 | 5.0 | 11.0
